Reference: PubChem BioAssay (NCI)
“And” between values parts separate entries of the source, which are not always exact repeats. Identical values can stand only once. Compounds without any hit were thinned out: in the full panel of roughly 83,000, 20% have a hit.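 Values shown are percent growth following 48 h exposure of cells in 96-well plates to a single concentration of compound; below 10 was considered active.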 The source made the active and inactive calls.

Tests used:
Assay in all cases: NCI-60 one-dose screen, 48 h (100 = growth as untreated, 0 = no growth, -100 = all killed)
Conditions in all cases: 10 µM unless noted
[1] = tested on: NCI-H23 lung
[2] = tested on: NCI-H226 lung
[3] = tested on: NCI-H322M lung
[4] = tested on: HOP-62 NSCLC
[5] = tested on: NCI-H460 lung
[6] = tested on: HOP-92 NSCLC
[7] = tested on: NCI-H522 lung
[8] = tested on: 786-0 renal
[9] = tested on: COLO 205 colon
[10] = tested on: DU-145 prostate
[11] = tested on: K-562 leukemia
[12] = tested on: MALME-3M melanoma
[13] = tested on: MDA-MB-231 breast
[14] = tested on: RXF 393 renal
[15] = tested on: SF-268 CNS
[16] = tested on: SF-295 CNS
[17] = tested on: SF-539 CNS
[18] = tested on: UACC-257 melanoma
[19] = tested on: M14 melanoma
[20] = tested on: A549/ATCC NSCLC

Measured: growth

O=C1CCC(=O)N1CC1CC2CCC1C2 (configuration not stated)
inactive: [1] 92.7% and 102% | [2] 95.9% and 92.2% | [3] 104% and 80.5% | [4] 96.2% and 86.7% | [5] 107% and 102% | [6] 99.9% and 101% | [7] 91.8% and 95.2% | [8] 98.5% and 97.6% | [9] 117% and 92.5% | [10] 127% and 98.7% | [11] 71.2% and 94.1% | [12] 98.1% and 87.7% | [13] 98.8% | [14] 105% and 106% | [15] 100% and 95.2% | [16] 83.4% and 90.2% | [17] 101% and 87.8% | [18] 104% and 83.5% | [19] 103% and 95.6%

CN1C2C=CC(=O)C1C1C(=O)N(c3ccccc3)C(=O)C12 (configuration not stated)
inactive: [1] 96.7% | [2] 105% | [3] 98.4% | [4] 91.2% | [5] 80.6% | [6] 32.3% | [20] 106% | [8] 93.5% | [9] 99.9% | [10] 37.3% | [11] 40.8% | [12] 82.5% | [13] 93.9% | [14] 59.1% | [15] 74.1% | [16] 99% | [17] 66.5% | [18] 81.8% | [19] 105%

Cc1cc(NC(=O)NC(=O)c2ccccc2N(C)C)ccc1Oc1ncc(Br)cn1
inactive: [1] 19.3% and 24.7% | [2] 55.6% and 66.4% | [3] 44.4% and 66.2% | [4] 37.7% | [6] 57.5% | [8] 27.9% and 31.4% | [9] 14.2% | [12] 24.6% and 55.2% | [15] 44.8% and 63.6% | [16] 35.1% and 36.1% | [18] 26% and 73.5% | [19] 22.8% and 17.1%
-3.51% (active) and 20.7% (inactive): [10]
9.21% (active) and 34.1% (inactive): [13]
8.31% (active) and 10.8% (inactive): [5]
-22.2% (active) and 15.1% (inactive): [7]
active: [17] -8.43% and -14.3%
0.98% (active) and 20.3% (inactive): [11]
30.2% (inactive) and -1.61% (active): [14]

CCOC(=O)C(N)Cc1cc(I)c(O)c(I)c1 (configuration not stated)
inactive: [1] 99.5% and 102% | [2] 91.6% and 96.6% | [3] 113% and 106% | [4] 106% and 113% | [5] 109% and 115% | [7] 108% and 90.7% | [8] 99.7% and 105% | [9] 108% and 110% | [10] 109% and 107% | [11] 105% | [12] 115% | [13] 104% and 97.5% | [14] 105% and 112% | [15] 99% and 100% | [16] 115% and 124% | [17] 115% and 102% | [18] 108% | [19] 105% and 104%
102% (inactive) and -3.49% (active): [6]

Cc1ccc(S(=O)(=O)n2ccnc2)cc1
inactive: [1] 102% | [2] 93.5% | [3] 118% | [4] 106% | [5] 104% | [6] 97% | [7] 95.8% | [8] 138% | [9] 120% | [10] 120% | [11] 123% | [12] 107% | [13] 98.9% | [14] 96.2% | [15] 104% | [16] 102% | [17] 96.7% | [18] 91.5% | [19] 104%

COc1ccc(S(=O)(=O)c2ccc(F)cc2)cc1
inactive: [1] 102% | [2] 97.1% | [3] 117% | [4] 109% | [5] 114% | [6] 92.7% | [7] 83.3% | [8] 103% | [9] 113% | [10] 113% | [11] 115% | [12] 93% | [13] 94.2% | [14] 138% | [15] 101% | [16] 116% | [17] 111% | [18] 93.8% | [19] 101%

COc1cc([C@@H]2c3cc4c(cc3[C@H](O)[C@H]3COC(=O)[C@@H]23)OCO4)cc(OC)c1OC
37.5% (inactive) and -7.61% (active): [6]
active: [5] 4.7% and -1.68% | [7] -13.6% and -44.2% | [9] -45.7% and -74.4% | [17] -30.4% and -4.79% | [19] 9.16% and -73.8%
7.77% (active) and 69.7% (inactive): [12]
inactive: [1] 12.2% and 13.6% | [2] 51.8% and 45.6% | [3] 38.9% and 23.5% | [4] 15.7% | [13] 36.9% and 17.5% | [14] 39.6% and 28.2% | [15] 27.1% and 24.4% | [18] 18.6% and 57.2%
27.1% (inactive) and -27.4% (active): [10]
8.28% (active) and 25.4% (inactive): [11]
44.1% (inactive) and -74.9% (active): [8]
34.1% (inactive) and -22.3% (active): [16]

CC(=O)Nc1ccc2oc(=O)ccc2c1
inactive: [1] 101% | [2] 96.5% | [3] 101% | [4] 96.7% | [5] 109% | [6] 95% | [7] 93.3% | [20] 102% | [8] 81.6% | [9] 107% | [10] 100% | [11] 64.9% | [12] 110% | [13] 94.6% | [14] 103% | [15] 114% | [16] 108% | [17] 99.1% | [18] 104% | [19] 100%

OCCS
inactive: [1] 93.7% | [2] 98.8% | [3] 101% | [4] 97.3% | [5] 106% | [8] 94.2% | [9] 107% | [10] 104% | [11] 91.4% | [12] 101% | [13] 99.3% | [14] 110% | [15] 99.5% | [16] 101% | [17] 100% | [18] 90.9% | [19] 97.6%

N=C(N=C(N)N)N1CCOCC1
inactive: [1] 103% and 90.8% | [2] 99.3% and 98.3% | [3] 95.4% and 112% | [4] 94.7% and 106% | [5] 99.8% and 102% | [7] 94.7% and 107% | [20] 103% and 94.2% | [8] 104% and 95.6% | [9] 104% and 107% | [10] 102% and 106% | [11] 106% and 112% | [12] 90.6% and 108% | [13] 104% and 99.2% | [14] 111% | [15] 104% and 102% | [16] 110% and 96.9% | [17] 105% and 95.9% | [18] 107% and 104% | [19] 91.1% and 97.2%

O=c1[nH]nnc2cc(Cl)ccc12
inactive: [1] 94.4% and 92.2% | [2] 104% and 93.2% | [3] 110% and 115% | [5] 114% and 101% | [6] 109% | [7] 103% and 106% | [20] 101% | [8] 117% and 94.5% | [9] 112% and 117% | [10] 108% and 114% | [11] 119% and 98.3% | [12] 124% and 113% | [13] 105% and 97.6% | [14] 119% and 111% | [15] 101% and 95.4% | [16] 103% | [17] 104% and 106% | [18] 98.6% and 105% | [19] 105%

C(#CCN1CCOCC1)CCCN1CCOCC1
inactive: [1] 109% and 105% | [2] 100% and 115% | [3] 119% and 99% | [4] 93.5% and 99.9% | [5] 114% and 111% | [7] 105% and 95.4% | [20] 105% and 100% | [8] 110% and 100% | [9] 105% and 104% | [10] 109% and 117% | [11] 114% and 113% | [12] 117% and 88.9% | [13] 96.7% and 106% | [14] 110% and 119% | [15] 105% and 104% | [16] 113% and 106% | [17] 104% and 91.7% | [18] 97.5% and 101% | [19] 105% and 98%
